# Screening results: PubChem, National Center for Advancing Translational Sciences (NCATS)
# Only some compounds are listed: those with a hit (about 8.7% of all), similar ones and a draw of the others.
# JMJD2A Tudor: JMJD2A Tudor domain (human) inhibition; AlphaScreen JMJD2A-Tudor / H3K4me3 peptide binding; Potency, µM (top dose mostly 114 µM), for the others: at the highest dose activity change, negative = inhibition, hits mostly inhibitors; O75164; AID 504339; hit rate 4.4% among 390,000; further: on the % scale 0 is the no-effect control and ±100 the full control effect; nearly all actives have a fitted effect of over 50% in size
# BAZ2B inh: BAZ2B (human) inhibition. Q9UIF8. AlphaScreen BAZ2B-H3K14Ac peptide displacement. Potency, µM (highest dose often 114 µM), without a hit: top-dose activity change, negative = inhibition, actives largely listed as inhibitors. hit rate 4.4% among 360,000; further: on the % scale 0 is the no-effect control and ±100 the full control effect; nearly all actives have a fitted effect of over 60% in size
#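 Protein-peptide AlphaScreen: BAZ2B 50 nM, b-H3K14Ac 50 nM, 1x PBS pH 7.4 + 0.01% Tween-20. Preincubation 30 min RT; cpd 30 min RT (top 110 uM); beads 20 min RT, light-protected.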
# HP1b chromo inh: HP1-beta chromodomain-methylated histone interaction inhibition; hit rate 0.56% among 390,000; P83916; Potency, µM (highest dose often 114 µM), inactives show at the top dose activity change, negative = inhibition, hits mostly inhibitors; AID 540317; AlphaScreen HP1-beta / biotin-H3K9me3 peptide binding; further: nearly all actives have a fitted effect of over 70% in size
#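 HP1-beta protein (50 nM final) preincubated 30 min at room temperature with biotinylated H3(1-18)K9me3 peptide (50 nM) in PBS pH 7.4, 0.01% Tween-20, then compound added for 30 min. AlphaScreen streptavidin donor/nickel chelate acceptor beads (10 ug/mL final), 30 min dark, luminescence read.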
# Sfp inh: Sfp phosphopantetheinyl transferase inhibition; Q9F4F7; Biochemical Sfp PPTase activity, qHTS; Potency, µM, for inactives: largest response in the series, negative = inhibition, actives largely listed as inhibitors; hit rate 3.5% among 310,000;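 further: the enzyme is Sfp with the accession as filed and its product quenches rhodamine fluorescence; 0% = enzyme reaction without inhibitor and -100% = no enzyme wells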
#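 After 15 min at room temperature with compound, 15 nM Sfp received 5 uM rhodamine-CoA plus 12.5 uM BHQ-2-ybbR (50 mM Hepes pH 7.6, 10 mM MgCl2). Rate came from the fluorescence difference over 30 min, ex 525/em 598 nm.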
# ALOX12 inh: inhibitors of human 12S-lipoxygenase ALOX12; P18054; purified 12hLO, xylenol orange hydroperoxide absorbance; Potency, µM (doses to about 108 µM), without a hit: at the top dose activity change, negative = inhibition, actives largely listed as inhibitors; hit rate 1.1% among 580,000; further: on the % scale 0 is the no-effect control and ±100 the full control effect
#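 Hydroperoxide product was detected by ferrous iron/xylenol orange as the 573 to 405 nm absorbance ratio. Arachidonic acid at 40 uM (final) was turned over for 30 min at room temperature by 150 nM human 12hLO, pH 7.0 Hepes buffer, after 15 min compound preincubation.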
# G9a inh: blocks human histone lysine methyltransferase G9a; hit rate 8.8% among 350,000; Potency, µM (top dose mostly 102 µM), for inactives: at the top dose activity, negative = inhibition, most hits filed as inhibitors; Q96KQ7; G9a H3K9 monomethylation, AlphaScreen, 2 h; further: on the % scale 0 is the no-effect control and ±100 the full control effect; nearly all actives have a fitted effect of over 75% in size
#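 Signal arises when biotinylated H3K9 peptide, once monomethylated, bridges streptavidin donor and antibody-captured acceptor beads. Enzyme at 20 nM was preincubated 15 min with test compounds; peptide 500 nM and SAM 20 uM then reacted for 2 h.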
# An asterisk follows results filed as active; ? = inconclusive; . = no result given; [ ] = dose if it differs, or a comment. The call rests on the fitted dose curve; in most records, active means well fitted curve in the direction sought with a large enough effect; inconclusive means small, poorly fitted or top-dose-only effect, or another doubt; inactive means no such curve, though single readings can be large; an effect the other way counts as inactive or inconclusive. Potency means the concentration at half of the fitted maximal effect.
SMILES,JMJD2A Tudor,BAZ2B inh,HP1b chromo inh,Sfp inh,ALOX12 inh,G9a inh
COc1cccc(CNC(=O)[C@@H]2C[C@@H](O)CN2C2CCN(C(=O)COc3cccc(C)c3)CC2)c1,.,.,.,.,44.6%,.
Nc1ccc2c(c1)OCCOCCOCCOCCOCCO2,-4.2%,-11.4%,49.9%,-7.8%,?,14.1µM*
COC(=O)C1=C(C)NC(C)=C(C(=O)OC)C1c1ccc(-c2cccc(Cl)c2Cl)o1,-10.7%,-1.9%,34.2%,?,0.4%,-17.9%[59 µM]
O=[N+]([O-])c1cc(/C=N/N/C(=N/c2ccccn2)c2ccccn2)ccc1O,79.4µM*,31.6µM*,-7.4%,12.4%,43.3%,50.1µM*
COCCn1c(C)cc(C(=O)COC(=O)c2cc3c(s2)CCC3)c1C,35.5µM*,39.8µM*,?,2.1%,0.0%,44.7µM*
N#Cc1ccc(CN2CCC3(Cc4ccccc4CNC3=O)C2)cc1 (stereo unspecified),.,.,.,.,0.4%[6.33 µM],.
COC(=O)c1c(C)[nH]c(C(=O)COc2ccc3c(-c4ccccc4)cc(=O)oc3c2)c1C,.,.,.,.,-11.3%,.
O=C(Nc1ccc([C@@H](O)[C@H]2COCC(=O)N2Cc2ccccc2F)cc1)c1ccc(F)cc1,.,.,.,.,17.8%,.
NS(=O)(=O)c1ccc(CCNCC2(O)CCNC2)cc1 (stereo unspecified),.,.,.,.,21.4%,.
Cc1ccc(Oc2ccccc2NC(=O)CC(C)(C)CC(=O)O)cc1,.,.,.,.,4.5%,.
Cc1cc(C)nc(NS(=O)(=O)c2ccc(Br)s2)c1,-21.4%,-1.6%,30.1%,?,?,50.1µM*
CCOC(=O)c1c(C)oc2ncnc(Nc3ccc(OC)cc3OC)c12,-7.3%,0.6%,30.6%,.,-19.6%,1.9%[59 µM]
Cc1ccc(NC(=O)c2sc3nc(N4CCOCC4)c4c(c3c2N)CCCC4)cc1,.,.,.,.,0.6%,.
COc1ccc(C(=O)CCC(=O)OCC(=O)c2ccc(Cl)cc2)cc1,.,.,.,.,1.3%,.
Nc1nc(SCC(=O)C23CC4CC(CC(C4)C2)C3)n[nH]1,-17.3%,0.5%,30.5%,-11.3%,112.7%,35.5µM*
CCOC(=O)c1cc2c(=O)n3ccccc3nc2n(Cc2ccco2)c1=NC(=O)c1ccc(OC)cc1OC,?,?,7.9%,44.7µM*,-26.5%,-34.3%
O=C1CCCC2=C1C(c1cccnc1)C1=C(CCCC1=O)N2,.,.,.,.,43.0%,.
CSCCOC(=O)c1[nH]c2c(c1C)C(=O)CC(c1ccco1)C2 (stereo unspecified),35.5µM*,44.7µM*,?,44.7µM*,343.6%,22.4µM*
O=C(Nc1nc(-c2ccccn2)cs1)c1ccc2c(c1)OCCO2,56.2µM*,22.4µM*,45.0%,13.5%,-1.7%[57.4 µM],-26.3%
CCCCn1c(O)c(N=NC(=O)c2ccccc2NS(=O)(=O)c2cccs2)c2ccccc21,-26.7%,-31.8%,31.0%,-6.6%,-15.5%,-3.6%[59 µM]
COC(=O)[C@@H]1Cc2c([nH]c3ccccc23)[C@@H]2C[C@@H](NCCCn3ccnc3)C[C@@H](c3ccc(F)c(F)c3)N12,.,.,.,.,104.1%,.
COc1cccc(OCC(=O)c2ccc3c(c2)N(C(C)C(=O)NCCc2ccccc2)C(=O)CO3)c1 (stereo unspecified),.,.,.,.,-6.7%,.
CC(Cc1n[nH]c(=S)o1)c1ccccc1 (stereo unspecified),?,?,33.5%,-18.9%,?,8.91µM*
CCn1c(CN(c2ccccc2)S(C)(=O)=O)nnc1SCC(=O)c1cc(C)n(C2CC2)c1C,.,.,.,.,-69.5%,.
Cc1ccc2nc3c(c(C(=O)O)c2c1)CCC3,-29.7%,-31.8%,4.0%,16.7%,-19.6%,50.1µM*
SMILES,JMJD2A Tudor,BAZ2B inh,HP1b chromo inh,Sfp inh,ALOX12 inh,G9a inh
CN(C)C(=O)c1cccc(-c2cc(F)c3nc(N)sc3c2)c1,.,.,.,.,43.0%,.
Cc1ccc(Cn2c(=O)n(Cc3ccccc3Cl)c(=O)c3ccccc32)cc1,-15.4%,-1.6%,7.3%,.,1.5%,4.2%[59 µM]
C=CCn1c(CSc2ccc(C)cc2)n[nH]c1=S,12.5%,-24.6%,62.8%,-5.6%,?,8.91µM*
Cc1csc(NC(=O)NCC2CCCC(CNC(=O)Nc3nc(C)cs3)C2)n1 (stereo unspecified),-28.7%,-29.8%,1.1%,-8.6%,?,14.1µM*
Cc1nc2ccc(NC(=O)c3cccs3)cc2s1,-7.6%,3.6%,52.2%,14.3%,447.0%,83.9%
NC(=S)n1[nH]c(-c2ccc([N+](=O)[O-])cc2)c(N=Nc2cccc(Cl)c2)c1=O,39.8µM*,?,-18.3%,-13.2%,?,35.5µM*
C[C@@]1(O)CCN(CC2CCCCC2)C[C@H]1N1CCCC1,.,.,.,.,174.4%,.
CCN(CC)CCc1c(C)[nH]c(C(=O)OCc2ccccc2)c1C,-33.7%,?,-12.8%,6.6%,15.5%,79.4µM*
O=C(N/N=C/C=C\c1ccccc1[N+](=O)[O-])c1cccs1,-24.1%,-5.9%,44.1%,4.2%,0.6%,16.6%[59 µM]
CC(C)(C)N=C1NN=C(c2cc3ccccc3o2)CS1,-34.5%,?,-26.3%,-20.3%,-26.9%,39.8µM*
O=C1/C(=C\c2ccccc2)SC(=S)N1CCC(=O)N1CCCCC1CCO (stereo unspecified),-3.4%,?,34.5%,-1.5%,0.5%,?
COc1cccc(/C=N/n2c(-c3cccs3)n[nH]c2=S)c1,50.1µM*,?,-3.0%,-10.3%,?,?
Cc1cc(-c2nc(C)c(C(=O)NNS(=O)(=O)c3ccc(Cl)cc3Cl)s2)no1,?,-24.1%,1.1%,-29.8%,?,39.8µM*
C=CCn1c(C)csc1=Nc1ccc(C(C)=O)cc1,-5.3%[11.4 µM],44.7µM*,-3.4%,-10.2%,-4.8%,?
CC1CCCN(c2ccc(C(=O)Nc3ccc4c(c3)OCO4)cc2[N+](=O)[O-])C1 (stereo unspecified),?,?,?,10.2%,-4.6%,22.4µM*
COc1ccccc1C(=O)N1C[C@H](c2nc(-c3ccncc3)no2)[C@@H](C)C1,.,.,.,.,3.2%,.
C=CCn1c(COc2cccc(C)c2)nnc1SCC(=O)NC(=O)NCc1ccco1,?,?,4.0%,25.1µM*,-10.5%[57.4 µM],?
COc1ccc(-n2c(C)cc(/C=C3\C(=N)N4N=C(CC(=O)N5CCOCC5)SC4=NC3=O)c2C)cc1,-34.1%,44.7µM*,15.7%,-6.0%,-19.2%,-4.8%[0.0925 µM]
O=C(Nc1ccc(F)c([N+](=O)[O-])c1)C(=O)c1c(O)[nH]c2ccccc12,-34.8%,?,11.2%,20µM*,0.0%,28.2µM*
CCCCSc1nc(C(=O)O)cc(=O)[nH]1,39.8µM*,-1.9%,39.7%,?,-12.3%,39.8µM*
COCCn1c(C)cc(C(=O)COC(=O)c2cccc(O)c2)c1C,-23.5%,?,-5.7%,9.9%,6.7%,?
Nc1nn(-c2ccccc2)c(N)c1N=Nc1ccccc1,?,39.8µM*,?,-4.8%,-21.2%,?
COc1ccccc1CNCc1ccc(OC)c2ccccc12,17.8µM*,.,-15.7%,.,?,.
CC1CC(=O)c2c(cc3c(-c4c(O)cc(O)c5c(O)c6c(cc45)OC(C)CC6=O)c(O)cc(O)c3c2O)O1 (stereo unspecified),44.7µM*,39.8µM*,?,29.7%,.,?
CCOC(=O)c1c(-c2ccccc2)csc1NC(=S)N(CC)CC,17.5%,3.5%,14.8%,-2.9%,-9.1%,22.4µM*
